# Test results: the supplement of paper PMC11732987, “Enantioselective OTUD7B fragment discovery through chemoproteomics screening and high-throughput optimisation” (Communications Chemistry, 2025)
# Values without a mark were called inactive.
# Key:
# Test in all cases: log2 ratio of Biotin-Ahx-Ub-VS probe labelling (fragment/DMSO); higher = less target engagement (more negative = stronger competition), active = hit call of the paper (q ≤ 0.05, log2 ratio ≤ -1)
# Conditions in all cases: compound concentration: 200 uM; treatment time: 3 h
# OTUD6B = biological target: T1, OTUD6B (UniProt Q8N6M0)
# T1 sequence (whole entry): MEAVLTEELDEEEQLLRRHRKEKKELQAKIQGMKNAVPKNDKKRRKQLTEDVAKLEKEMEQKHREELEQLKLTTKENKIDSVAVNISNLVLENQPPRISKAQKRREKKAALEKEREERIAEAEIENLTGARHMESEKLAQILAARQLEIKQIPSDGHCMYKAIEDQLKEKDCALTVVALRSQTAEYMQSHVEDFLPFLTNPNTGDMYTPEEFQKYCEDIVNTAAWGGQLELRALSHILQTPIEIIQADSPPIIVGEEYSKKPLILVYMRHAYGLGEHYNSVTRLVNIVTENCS
# Procedure, shortened: (§1)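 The table lists average log2 ratios of fragment over vehicle, from an unpaired t-test on global-median-normalised Spectronaut label-free quantities. Proteins with ≥2 unique peptides were used. Samples were HEK293T lysate (495 µg) treated in triplicate with fragment at 200 µM or vehicle for 3 h, then with Biotin-Ahx-Ub-VS (0.5 µM final) for 1 h, with labelled DUBs NeutrAvidin-enriched and run by diaPASEF LC-MS/MS.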
# OTUD7B = biological target: T2, OTUD7B (UniProt Q6GQQ9)
# T2 sequence (whole entry): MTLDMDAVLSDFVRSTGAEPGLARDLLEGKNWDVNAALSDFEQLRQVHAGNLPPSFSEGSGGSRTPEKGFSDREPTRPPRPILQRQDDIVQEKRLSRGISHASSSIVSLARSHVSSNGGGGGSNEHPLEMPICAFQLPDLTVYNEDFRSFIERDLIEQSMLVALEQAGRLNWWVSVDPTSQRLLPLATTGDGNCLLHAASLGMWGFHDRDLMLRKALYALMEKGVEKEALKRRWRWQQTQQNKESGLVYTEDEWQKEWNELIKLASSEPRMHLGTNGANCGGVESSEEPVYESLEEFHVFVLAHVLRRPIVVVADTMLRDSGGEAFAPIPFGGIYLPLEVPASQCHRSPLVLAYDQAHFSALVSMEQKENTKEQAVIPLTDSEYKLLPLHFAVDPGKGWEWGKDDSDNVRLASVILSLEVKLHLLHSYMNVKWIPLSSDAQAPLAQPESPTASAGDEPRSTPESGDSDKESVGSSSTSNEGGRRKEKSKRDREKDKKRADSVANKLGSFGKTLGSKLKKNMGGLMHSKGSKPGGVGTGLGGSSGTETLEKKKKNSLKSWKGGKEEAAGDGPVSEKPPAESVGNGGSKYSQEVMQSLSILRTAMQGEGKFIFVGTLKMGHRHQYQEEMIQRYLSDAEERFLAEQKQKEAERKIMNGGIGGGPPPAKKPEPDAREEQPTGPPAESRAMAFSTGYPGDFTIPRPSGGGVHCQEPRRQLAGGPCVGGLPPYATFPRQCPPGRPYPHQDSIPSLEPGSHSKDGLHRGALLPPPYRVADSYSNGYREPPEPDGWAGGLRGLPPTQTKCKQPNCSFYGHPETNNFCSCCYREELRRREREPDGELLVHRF
# Procedure, shortened: as §1
# PRPF8 = PRPF8 (UniProt Q6P2Q9)
# Procedure, shortened: as §1
# PSMD7 = biological target: T3, PSMD7 (UniProt P51665)
# T3 sequence (whole entry): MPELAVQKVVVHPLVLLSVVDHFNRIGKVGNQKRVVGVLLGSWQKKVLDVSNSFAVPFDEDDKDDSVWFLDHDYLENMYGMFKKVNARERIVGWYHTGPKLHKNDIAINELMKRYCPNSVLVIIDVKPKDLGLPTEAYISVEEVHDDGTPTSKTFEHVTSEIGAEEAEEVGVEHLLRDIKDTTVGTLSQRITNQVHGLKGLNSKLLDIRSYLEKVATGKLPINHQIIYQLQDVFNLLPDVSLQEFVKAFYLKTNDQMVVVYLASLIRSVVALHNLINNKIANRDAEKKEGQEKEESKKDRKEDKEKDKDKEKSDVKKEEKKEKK
# Procedure, shortened: as §1
# UCHL1 = UCHL1 (UniProt P09936)
# Procedure, shortened: as §1
# UCHL3 = biological target: T4, UCHL3 (UniProt P15374)
# T4 sequence (whole entry): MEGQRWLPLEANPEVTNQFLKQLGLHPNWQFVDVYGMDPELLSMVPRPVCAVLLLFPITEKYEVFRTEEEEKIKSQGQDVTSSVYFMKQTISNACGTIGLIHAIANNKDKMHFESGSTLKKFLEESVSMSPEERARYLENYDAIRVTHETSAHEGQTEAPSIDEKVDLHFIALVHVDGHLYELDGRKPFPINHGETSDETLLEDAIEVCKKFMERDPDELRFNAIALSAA
# Procedure, shortened: as §1
# UCHL5 = biological target: T5, UCHL5 (UniProt Q9Y5K5)
# T5 sequence (whole entry): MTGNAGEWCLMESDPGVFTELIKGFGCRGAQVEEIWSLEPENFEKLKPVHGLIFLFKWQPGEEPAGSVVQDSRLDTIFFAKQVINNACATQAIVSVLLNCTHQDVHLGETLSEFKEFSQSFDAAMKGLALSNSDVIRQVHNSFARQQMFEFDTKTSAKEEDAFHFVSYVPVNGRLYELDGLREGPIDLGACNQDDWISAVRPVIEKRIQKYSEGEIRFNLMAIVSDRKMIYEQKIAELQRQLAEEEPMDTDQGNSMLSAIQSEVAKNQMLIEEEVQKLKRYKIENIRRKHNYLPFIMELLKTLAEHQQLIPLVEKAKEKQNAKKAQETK
# Procedure, shortened: as §1
# USP10 = USP10 (UniProt Q14694)
# Procedure, shortened: as §1
# USP15 = biological target: T6, USP15 (UniProt Q9Y4E8)
# T6 sequence (whole entry): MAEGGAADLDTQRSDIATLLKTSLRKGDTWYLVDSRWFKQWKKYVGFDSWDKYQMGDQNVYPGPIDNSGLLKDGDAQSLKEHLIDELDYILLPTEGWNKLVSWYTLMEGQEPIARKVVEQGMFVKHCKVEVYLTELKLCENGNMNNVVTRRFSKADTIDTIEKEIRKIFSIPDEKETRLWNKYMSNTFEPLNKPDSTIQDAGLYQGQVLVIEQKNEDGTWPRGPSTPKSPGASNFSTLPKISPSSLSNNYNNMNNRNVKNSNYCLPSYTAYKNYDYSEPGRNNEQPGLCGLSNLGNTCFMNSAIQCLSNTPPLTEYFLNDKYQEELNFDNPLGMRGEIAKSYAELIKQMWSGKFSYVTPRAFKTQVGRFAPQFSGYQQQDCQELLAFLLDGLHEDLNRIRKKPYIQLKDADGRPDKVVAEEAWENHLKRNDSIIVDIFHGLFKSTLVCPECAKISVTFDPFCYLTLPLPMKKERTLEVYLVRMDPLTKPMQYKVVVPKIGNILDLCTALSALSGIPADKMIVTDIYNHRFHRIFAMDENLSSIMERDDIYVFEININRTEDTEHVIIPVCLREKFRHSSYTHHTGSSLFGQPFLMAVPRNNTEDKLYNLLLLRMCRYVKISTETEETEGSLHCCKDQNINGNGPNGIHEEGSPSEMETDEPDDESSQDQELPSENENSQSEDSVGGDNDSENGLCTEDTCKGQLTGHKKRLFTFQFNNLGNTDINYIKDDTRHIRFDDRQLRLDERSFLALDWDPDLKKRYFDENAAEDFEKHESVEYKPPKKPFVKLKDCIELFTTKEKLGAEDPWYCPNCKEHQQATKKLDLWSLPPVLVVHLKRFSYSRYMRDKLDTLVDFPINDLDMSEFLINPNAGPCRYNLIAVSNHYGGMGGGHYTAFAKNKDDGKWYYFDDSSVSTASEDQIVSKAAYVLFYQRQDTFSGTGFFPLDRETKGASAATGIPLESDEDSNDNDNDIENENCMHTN
# Procedure, shortened: as §1
# USP16 = USP16 (UniProt Q9Y5T5)
# Procedure, shortened: as §1
# Sequence of USP10 (Q14694 whole entry): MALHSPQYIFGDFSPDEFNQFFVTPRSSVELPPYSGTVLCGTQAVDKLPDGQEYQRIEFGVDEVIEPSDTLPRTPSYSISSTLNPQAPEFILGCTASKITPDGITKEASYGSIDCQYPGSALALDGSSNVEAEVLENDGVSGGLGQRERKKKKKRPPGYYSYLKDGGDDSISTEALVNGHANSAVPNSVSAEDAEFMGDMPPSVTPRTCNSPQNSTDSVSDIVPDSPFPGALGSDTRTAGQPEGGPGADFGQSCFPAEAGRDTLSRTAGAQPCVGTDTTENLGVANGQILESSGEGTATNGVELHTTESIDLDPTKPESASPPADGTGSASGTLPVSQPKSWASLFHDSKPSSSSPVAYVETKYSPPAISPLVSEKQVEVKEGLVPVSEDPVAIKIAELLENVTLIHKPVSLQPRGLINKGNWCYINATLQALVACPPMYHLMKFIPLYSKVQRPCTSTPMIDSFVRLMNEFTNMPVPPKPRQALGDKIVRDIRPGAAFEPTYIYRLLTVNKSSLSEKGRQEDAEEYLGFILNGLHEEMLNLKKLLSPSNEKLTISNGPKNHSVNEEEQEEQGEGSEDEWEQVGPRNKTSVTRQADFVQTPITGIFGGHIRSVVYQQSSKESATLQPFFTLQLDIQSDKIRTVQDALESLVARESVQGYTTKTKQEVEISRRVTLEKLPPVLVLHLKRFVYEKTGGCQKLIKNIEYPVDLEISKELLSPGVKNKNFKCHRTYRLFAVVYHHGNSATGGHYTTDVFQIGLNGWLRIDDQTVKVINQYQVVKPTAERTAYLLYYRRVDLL
# Sequence of UCHL1 (P09936 whole entry, looked up): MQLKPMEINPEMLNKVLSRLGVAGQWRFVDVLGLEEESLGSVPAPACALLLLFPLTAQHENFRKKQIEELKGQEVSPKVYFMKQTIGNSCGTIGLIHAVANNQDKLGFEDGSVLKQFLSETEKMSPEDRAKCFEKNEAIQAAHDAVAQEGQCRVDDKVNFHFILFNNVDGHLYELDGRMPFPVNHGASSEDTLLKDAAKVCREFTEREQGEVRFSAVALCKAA
# Sequence of USP16 (Q9Y5T5 whole entry, looked up): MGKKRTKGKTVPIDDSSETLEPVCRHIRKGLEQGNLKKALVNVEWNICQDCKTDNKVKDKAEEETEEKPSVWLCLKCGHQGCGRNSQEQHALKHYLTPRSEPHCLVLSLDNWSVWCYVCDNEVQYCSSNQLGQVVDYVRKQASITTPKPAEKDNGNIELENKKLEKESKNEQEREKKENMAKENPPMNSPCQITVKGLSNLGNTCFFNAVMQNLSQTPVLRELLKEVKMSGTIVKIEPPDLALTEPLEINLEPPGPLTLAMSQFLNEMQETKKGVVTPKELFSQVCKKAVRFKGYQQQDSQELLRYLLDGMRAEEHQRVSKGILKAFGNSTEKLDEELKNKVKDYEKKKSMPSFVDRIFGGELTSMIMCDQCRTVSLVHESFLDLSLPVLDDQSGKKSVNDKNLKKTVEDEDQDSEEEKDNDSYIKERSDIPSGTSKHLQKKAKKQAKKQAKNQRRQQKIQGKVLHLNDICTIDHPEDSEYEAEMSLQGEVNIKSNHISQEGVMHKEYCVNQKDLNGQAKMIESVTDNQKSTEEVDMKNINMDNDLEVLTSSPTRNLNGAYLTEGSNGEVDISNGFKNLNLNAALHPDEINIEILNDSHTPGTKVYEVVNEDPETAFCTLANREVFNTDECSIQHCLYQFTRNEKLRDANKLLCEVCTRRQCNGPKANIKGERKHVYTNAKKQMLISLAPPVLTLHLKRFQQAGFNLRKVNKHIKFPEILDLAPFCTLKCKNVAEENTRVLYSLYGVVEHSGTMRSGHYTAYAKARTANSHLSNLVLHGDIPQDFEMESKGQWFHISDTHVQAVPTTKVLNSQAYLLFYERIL
compound,measurement,setting,value
O=C(CCl)NC(Cn1ccccc1=O)c1ccccc1 (stereo not given),log2 ratio of Biotin-Ahx-Ub-VS probe labelling,OTUD6B,0.102
same,log2 ratio of Biotin-Ahx-Ub-VS probe labelling,OTUD7B,-0.332
same,log2 ratio of Biotin-Ahx-Ub-VS probe labelling,PRPF8,-0.224
same,log2 ratio of Biotin-Ahx-Ub-VS probe labelling,PSMD7,-0.094
same,log2 ratio of Biotin-Ahx-Ub-VS probe labelling,UCHL1,-1.61 (active)
same,log2 ratio of Biotin-Ahx-Ub-VS probe labelling,UCHL3,0.233
same,log2 ratio of Biotin-Ahx-Ub-VS probe labelling,UCHL5,-0.175
same,log2 ratio of Biotin-Ahx-Ub-VS probe labelling,USP10,-0.0324
same,log2 ratio of Biotin-Ahx-Ub-VS probe labelling,USP15,-0.0415
same,log2 ratio of Biotin-Ahx-Ub-VS probe labelling,USP16,-0.972
